Rows were chosen to be rich in hits. Some 3.2% of all compounds tested hit in one or more screens of this group.
CHT PAM: CHT positive allosteric modulators, primary screen, cell-based, membrane potential dye, choline EC20 | High affinity choline transporter 1 (Homo sapiens), Q9GZV3 | CHT-expressing cells; active compounds read high; LV-AA mutant CHT in HEK293 cells | B-score at 10 µM | 310,000 tested, 0.49% active | AID 488977, 2010;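 active = initial fluorescence not abnormally high and integrated response B-score, plate-corrected, over 3 SD above library mean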
Kir21 block: inhibitors of mouse Kir2.1 inward-rectifier potassium channel | AID 1672, 2009 | B-score at 10 µM | Inward rectifier potassium channel 2 (Mus musculus), P35561 | HEK293-Kir2.1, FluxOR thallium flux fluorescence; active compounds read low | 310,000 tested, 0.85% active;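 active = fluorescence ratio B-score at or below minus 3 SD of library scores, with starting-brightness B-score within 2 SD, cut at about -4.2 in these data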;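 also: channel flux triggered by added potassium and thallium sulfate stimulus; B-score of peak minus minimum fluorescence over baseline after thallium stimulus; more negative B-score means stronger Kir2.1 block with less thallium influx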
TMEM16A inh: TMEM16A chloride channel inhibitors, primary screen, cell-based, HTS; HEK293 TMEM16A/YFP iodide influx fluorescence, ionomycin; normalized B-score (activity score, 25-100; higher = stronger inhibition) at 10 µM; 310,000 tested, 1.2% active;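 active = ratio plate-corrected score three or more library SD toward inhibition, starting fluorescence score within five deviations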;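 also: score derived from kinetic fluorescence span divided by baseline fluorescence per well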
Target sequence (Q8BHY3 whole entry, looked up): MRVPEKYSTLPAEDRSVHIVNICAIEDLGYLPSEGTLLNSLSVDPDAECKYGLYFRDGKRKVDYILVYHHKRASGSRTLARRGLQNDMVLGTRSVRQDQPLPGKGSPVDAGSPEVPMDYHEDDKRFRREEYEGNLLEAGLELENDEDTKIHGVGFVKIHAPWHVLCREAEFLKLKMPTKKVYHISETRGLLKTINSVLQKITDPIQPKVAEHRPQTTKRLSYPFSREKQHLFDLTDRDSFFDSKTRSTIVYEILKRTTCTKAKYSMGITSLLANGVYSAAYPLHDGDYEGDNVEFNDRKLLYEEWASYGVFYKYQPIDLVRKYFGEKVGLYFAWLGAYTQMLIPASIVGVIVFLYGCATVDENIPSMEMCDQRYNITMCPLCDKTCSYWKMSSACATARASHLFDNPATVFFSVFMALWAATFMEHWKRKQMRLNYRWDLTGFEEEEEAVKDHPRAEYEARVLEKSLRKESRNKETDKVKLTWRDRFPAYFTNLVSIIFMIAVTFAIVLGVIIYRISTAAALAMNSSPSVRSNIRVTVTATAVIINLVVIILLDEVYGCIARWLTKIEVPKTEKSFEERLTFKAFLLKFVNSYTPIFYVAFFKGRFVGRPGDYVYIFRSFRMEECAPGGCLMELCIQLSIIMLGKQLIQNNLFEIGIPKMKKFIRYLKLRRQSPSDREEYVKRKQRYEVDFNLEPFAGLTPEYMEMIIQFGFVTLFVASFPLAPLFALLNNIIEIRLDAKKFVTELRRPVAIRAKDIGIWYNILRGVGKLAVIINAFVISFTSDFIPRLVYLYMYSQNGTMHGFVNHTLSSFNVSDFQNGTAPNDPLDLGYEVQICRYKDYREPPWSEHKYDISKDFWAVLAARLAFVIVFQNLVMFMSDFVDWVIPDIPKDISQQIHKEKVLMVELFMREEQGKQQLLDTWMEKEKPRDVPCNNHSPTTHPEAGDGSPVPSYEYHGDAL
ANO1 activ: TMEM16A chloride channel activators or potentiators, primary screen, cell-based, HTS; Anoctamin-1 (Mus musculus), Q8BHY3; HEK293 TMEM16A/YFP-H148Q/I152L, iodide quench fluorescence; active compounds read low; B-score at 10 µM; 340,000 tested, 0.3% active;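 active = fluorescence-ratio B-score plate-corrected deviation score at least 3 library SD below zero, with starting fluorescence score within 5 deviations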;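 also: channel opened by trigger with iodide after compound preincubation; score built on the fluorescence ratio of max minus min over baseline; more negative score means more quench and so TMEM16A activation or potentiation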
CHT inh: inhibitors of human choline transporter CHT | B-score at 10 µM | High affinity choline transporter 1 (Homo sapiens), Q9GZV3 | CHT-expressing cells, membrane potential dye, choline response; active compounds read low | 310,000 tested, 0.86% active | AID 488975, 2010;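 active = B-score over 3 SD under the library average, and starting fluorescence ratio not unusually high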;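 also: choline stimulus applied at its EC90 after an EC20 pre-addition; B-score computed on integrated fluorescence ratio after choline addition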
Rce1 inh: yeast Rce1p protease inhibitors, primary screen, biochemical, fluorescence, cell-free homogeneous. CAAX prenyl protease 2 (Saccharomyces cerevisiae (strain ATCC 204508 / S288c)), Q03530. 290,000 tested, 0.27% active. yeast membranes, quenched prenylated peptide cleavage fluorescence. calls only. AID 2563, 2010;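 active = fall in fluorescence gain of 50% or more versus controls, with final raw signal at or below 3038400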;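 also: plate controls were neutral control wells for no effect and wells lacking membranes for full effect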
TMEM16A reconf: TMEM16A chloride channel inhibitors, confirmation, cell-based, re-confirmation; 2,300 tested, 39% active; HEK293 TMEM16A/YFP-H148Q, iodide quench fluorescence; ionomycin added to raise cell calcium; inhibition, % at 10 µM; shares compounds with TMEM16A inh;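 active = mean duplicate percent inhibition, scaled so buffer wells are 0 and the reference blocker 100, over three buffer SD above buffer mean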
HEK293 Ca mobil: calcium mobilization in TMEM16A/YFP HEK293 cells, confirmation, counter-screen for TMEM16A inhibitor project | shares compounds with TMEM16A inh | Fluo4 calcium mobilization | calcium response (% of ionomycin), % at 10 µM | 2,300 tested, 2% active | AID 652231, 2013;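 active = duplicate-averaged calcium signal over 20% of the ionomycin maximum, relative to buffer baseline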;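 also: each well's signal is peak minus trough fluorescence divided by its pre-addition baseline; 0% = buffer wells and 100% = ionomycin wells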
YFP-HEK293 quench: iodide YFP quench changes in parental YFP-HEK293, counter-screen for TMEM16A inhibitor project, cell-based. AID 652233, 2013. ionomycin. YFP ratio F(max-min)/F0 at 10 µM. 2,300 tested, under 10 active. shares compounds with TMEM16A inh;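 active = yellow fluorescent protein signal ratio exceeding the buffer control mean by over 5 SD of those controls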;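 also: ratio is mean of duplicate wells from kinetic YFP trace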
ClC-1 rat inh: ClC-1 chloride channel inhibition, selectivity assay for TMEM16A inhibitor project, cell-based, voltage-dependent ClC-1 | AID 652236, 2013 | ratio percent, % at 10 µM | 2,300 tested, under 10 active | shares compounds with TMEM16A inh | CHO ClC-1-YFP, iodide influx fluorescence quench; iodide control reads 0, buffer control 100;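 active = duplicate-mean ratio percent above the mean of iodide-only control wells, which defines zero, plus 5 of their SD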;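 also: higher percent means stronger block of ClC-1 iodide influx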
The depositor's hits bear a star; i = inactive; u = inconclusive; x = not tested or not shown.

SMILES | CHT PAM | Kir21 block | TMEM16A inh | ANO1 activ | CHT inh | Rce1 inh | TMEM16A reconf | HEK293 Ca mobil | YFP-HEK293 quench | ClC-1 rat inh
O=S(=O)(c1ccccc1)N1CCN(C(=S)Nc2ccccc2Cl)CC1 | i | 0.51 | i | i | i | i | x | x | x | x
O=C(OCc1nnc(-c2ccccc2)o1)c1ccc(Cl)cc1 | i | 0 | i | i | i | i | x | x | x | x
Cn1nc(CC(=O)Nc2ccc3c(c2)OCCO3)c2ccccc2c1=O | i | -0.11 | 25* | i | i | i | i | i | -1.03 | -11.5
COc1ccccc1/C=C/CN1CCC(Oc2cc(C(=O)NC3CC3)ccc2OC)CC1 | i | -0.65 | i | i | i | i | x | x | x | x
CCCn1nnc(NC(=O)COc2ccc(C3CCCCC3)cc2)n1 | i | 1.11 | 100* | i | i | i | 44.0%* | i | -0.979 | -9.0
COc1ccc(OC2C(=O)N(Cc3ccc4c(c3)OCO4)C2c2cccs2)cc1 (configuration not stated) | i | 1.14 | 100* | i | i | i | 28.0%* | i | -0.876 | -4.0
COc1ccc(CCNC(=O)C2COc3ccccc3O2)cc1OC (configuration not stated) | x | x | x | i | x | x | x | x | x | x
CC(=O)N1c2ccc(S(=O)(=O)NCCC(=O)Nc3ccc(OC(F)(F)F)cc3)cc2CC1C (configuration not stated) | i | 0.79 | i | i | i | i | x | x | x | x
Cn1nc(CC(=O)Nc2ccc(N3CCN(C(=O)OC(C)(C)C)CC3)cc2)c2ccccc2c1=O | i | -0.02 | 25* | i | i | i | i | i | -1.07 | -11.5
CC(C)OCCCn1c(=NC(=O)c2ccncc2)c(C#N)cc2c(=O)n3ccccc3nc21 | i | -0.29 | 25* | i | i | u | i | 27.5%* | -1.13 | -14.0
COc1ccc(Cn2c(CCC(=O)Nc3ccc(CC#N)cc3)nc3cccnc32)cc1 | i | -0.01 | 25* | i | i | i | i | i | -1.07 | -6.0
CCOc1ccc(S(=O)(=O)Nc2nc3ccccc3nc2Cl)cc1 | i | 0.32 | i | i | i | i | x | x | x | x
Cc1ccc(C(C)NC(=O)c2c(C)noc2C)cc1C (configuration not stated) | i | 0.61 | 25* | i | i | i | i | i | -1.02 | -10.0
Cc1ccc(C(=O)C(C)OC(=O)Cn2[nH]c(=O)c3ccccc3c2=O)cc1C (configuration not stated) | i | -1.72 | i | i | i | i | x | x | x | x
Cn1c(=O)c2ccccc2n(CC(=O)NCCC2=CCCCC2)c1=O | i | -1.41 | i | i | i | i | x | x | x | x
O=C(CSc1ccc2nnc(-c3ccccc3)n2n1)NCc1ccco1 | i | 0.53 | 100* | i | i | i | i | i | -0.968 | -7.0
CCn1c(=O)c(C(=O)NNC(=O)c2ccccc2F)c(O)c2ccccc21 | i | 0.53 | 25* | i | i | x | 22.0%* | 48.5%* | -1.19 | -5.5
Cc1cc(C)c(NC(=O)CS(=O)CC(=O)Nc2ccc(-n3cnnn3)c(C)c2)c(C)c1 (configuration not stated) | i | -0.45 | i | i | i | i | x | x | x | x
O=C(/C=C/c1cn(-c2ccccc2)nc1-c1ccccc1)Nc1ccc(C(=O)O)cc1 | i | 1.2 | i | i | i | i | x | x | x | x
Cc1ccc(/C=C/C(=O)O)cc1S(=O)(=O)NCc1ccco1 | i | -0.45 | i | i | i | i | x | x | x | x
Cn1c(NN)nc2sc3c(c2c1=O)CC(C)(C)OC3 | i | -0.53 | i | i | i | i | x | x | x | x
Cc1oncc1-c1csc(-c2ccccc2)n1 | i | -0.09 | 100* | i | i | i | i | i | -0.926 | -12.5
O=C(NCCc1ccco1)c1cc(COc2cccc(C(F)(F)F)c2)on1 | i | 0.01 | i | i | i | x | x | x | x | x
Cc1cc(C(=O)CSc2n[nH]c(-c3ccccc3F)n2)c(C)n1Cc1cccs1 | i | -3.24 | 100* | i | i | i | i | i | -1.06 | -4.5
Cc1ccc(SCCNS(=O)(=O)c2ccc3c(c2)OCCO3)cc1 | i | -0.2 | 25* | i | i | i | i | i | -1.14 | -9.0
SMILES | CHT PAM | Kir21 block | TMEM16A inh | ANO1 activ | CHT inh | Rce1 inh | TMEM16A reconf | HEK293 Ca mobil | YFP-HEK293 quench | ClC-1 rat inh
CCCCn1c(SCC(=O)N2CCCC2)nnc1-c1ccccc1 | i | -1.65 | 100* | i | i | i | i | i | -1.11 | -11.0
N#CCC(=O)Nc1ccc(C(=O)NNC(=O)CCN2CCN(c3ccccc3)CC2)cc1 | x | x | x | i | x | x | x | x | x | x
COCCOC(=O)c1cc(C(=O)c2cc(Cl)ccc2O)coc1=N | i | 0.04 | i | i | i | i | x | x | x | x
COc1cc(OC)c2c(-c3ccccc3)cc(=O)oc2c1C(CCN1CCN(c2ccccc2)CC1)c1ccc(N(C)C)cc1 (configuration not stated) | i | -0.45 | i | i | i | i | x | x | x | x
COc1ccc(C2C(C(=O)N3CCN(c4ccccc4)CC3)c3ccccc3C(=O)N2C)cc1OC (configuration not stated) | i | 2.17 | 100* | i | i | i | i | i | -1.1 | -30.0
CSc1ccc(C(=O)C2CCCN(C(=O)CCc3c(C)nn(C)c3C)C2)cc1 (configuration not stated) | i | -1.17 | 25* | i | i | i | i | i | -0.89 | -11.0
O=C(Nc1ccc(S(=O)(=O)NCC2CCCO2)cc1)c1ccccc1 (configuration not stated) | i | 0.01 | i | i | i | i | x | x | x | x
O=C(CCN1C(=O)COc2ccccc21)N1CCCCC1 | i | 0.63 | i | i | i | i | i | i | -0.957 | -5.5

Screening results: PubChem BioAssay, several laboratories
